TEAD-YAP inh – TEAD-YAP interaction inhibition, primary screen, TEAD-YAP interaction inhibitor project, luminescence, HEK-TIYL cells; TEAD-Gal4/YAP UAS-luciferase luminescence; inhibition, % at 9.12 µM; 640,000 compounds, 1.4% hits; AID 1259422, 2018; in the data active = inhibition above about 32%;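 also: 0% = median of test compound wells and 100% = reference inhibitor wells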
GPR151 ag – activators of human GPR151, primary screen, cell-based, PathHunter beta-arrestin, luminescence; G-protein coupled receptor 151 (Homo sapiens), Q8TDV0; PathHunter beta-arrestin GPR151 cells; activation, % at 11.2 µM; 650,000 compounds, 1% hits; in the data active = activation above about 4.9%;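 also: 0% = median of compound wells and 100% = cells with positive control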
Target sequence (Q8TDV0 whole entry, looked up): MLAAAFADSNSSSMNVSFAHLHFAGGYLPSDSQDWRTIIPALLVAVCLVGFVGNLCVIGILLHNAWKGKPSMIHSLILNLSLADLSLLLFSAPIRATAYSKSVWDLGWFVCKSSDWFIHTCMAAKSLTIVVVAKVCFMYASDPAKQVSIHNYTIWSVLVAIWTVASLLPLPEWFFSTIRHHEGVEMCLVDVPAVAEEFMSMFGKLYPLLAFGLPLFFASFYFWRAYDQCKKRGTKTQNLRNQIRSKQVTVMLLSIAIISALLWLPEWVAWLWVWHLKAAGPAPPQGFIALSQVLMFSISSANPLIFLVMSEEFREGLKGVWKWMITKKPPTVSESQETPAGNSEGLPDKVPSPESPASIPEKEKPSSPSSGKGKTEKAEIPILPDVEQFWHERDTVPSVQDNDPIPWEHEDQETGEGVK
FBW7 act – FBW7 E3 ligase activators, primary screen, biochemical, AlphaScreen, human; AID 1259310, 2017; 650,000 compounds, 0.13% hits; normalized activity (activation), % at 26.1 µM; F-box/WD repeat-containing protein 7 (Homo sapiens), Q969H0; AlphaScreen FBW7–phospho-cyclin E peptide binding, activator screen; in the data active = normalized activity above about 1.9%;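 also: purified mutant Fbw7 with reduced substrate affinity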
MITF inh – MITF inhibitors, primary screen, biochemical, AlphaScreen, human; Microphthalmia-associated transcription factor (Homo sapiens), O75030; AlphaScreen MITF homodimerization, bead proximity signal; inhibition, % at 2.6 µM; 650,000 compounds, 0.91% hits; in the data active = inhibition above about 50%;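 also: 0% = vehicle wells with protein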
GPR151 conf act – GPR151 activators, triplicate retest, confirmation, cell-based, PathHunter beta-arrestin, luminescence | activation, % at 11.2 µM | 6,700 tested, under 10 active | GPR151 PathHunter beta-arrestin cells, 90 min; % of EA-reagent control over plate median | shares compounds with GPR151 ag;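 active = mean percent activation across replicates above the confirmation screen cutoff of 4.91%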
GPR119 ag – GPR119 activators in beta-arrestin cells, counter-screen for GPR151 activator project, cell-based, PathHunter beta-arrestin, luminescence, triplicate; 6,700 compounds, 0.3% hits; activation, % at 11.2 µM; shares compounds with GPR151 ag; 90 min; 0 = compound-well median, 100 = enzyme-acceptor control;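 active = mean percent activation in the counterscreen above 29.09%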;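 also: counterscreen on off-target GPR119 to flag nonselective hits from the GPR151 activator screen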
* hit, by the source's call; x = no result given. Most compounds without a hit are left out; they make up all but 3.4% or so of the library.

SMILES	TEAD-YAP inh	GPR151 ag	FBW7 act	MITF inh	GPR151 conf act	GPR119 ag
COc1ccc([N+](=O)[O-])cc1N=Cc1ccc(C#N)cc1	1	5.1*	0	-6	0	6
COc1ccc(-n2ncc3c(Nc4ccc(Cl)c(Cl)c4)ncnc32)cc1	23	-1	0	8	x	x
CCCCn1c(O)c(Nc2ccc3c(c2)=NC(=O)N=3)c2ccccc21	2	6.8*	0	1	1	11
CCN(CC)c1ccc2c(Cl)c(I)c(=O)oc2c1	9	0	1	-16	x	x
CC(C)OC(=O)COc1ccc(C(=O)NCc2ccccc2)cc1	7	5.3*	1	-4	0	-9
CCC(=O)NC(Nc1sc2c(c1C#N)CCCCC2)(C(F)(F)F)C(F)(F)F	14	1	0	-5	x	x
Cc1ccn2cc(-c3ccc(NC(=O)CCc4ccccc4)cc3)nc2n1	-26	-2	0	-9	x	x
COc1ccc(CN2CCN(Cc3ccc(OC)c(OC)c3OC)CC2)c(OC)c1	2	11*	0	41	-1	8
COc1cc(C)ccc1OCCCN1CCCCCC1	0	2	0	9	x	x
COc1ccc(Cn2c(=O)[nH]c3c(C(N)=O)nc(-c4cccc(C)c4)nc32)cc1	7	0	0	0	x	x
Cc1cccc(NC(=O)CN(C2=NC3CS(=O)(=O)CC3S2)c2ccccc2)c1 (stereo not given)	5	-2	0	17	x	x
COc1cc(CNCCO)ccc1OCc1ccccc1Cl	-17	0	0	7	x	x
Cn1cc(CCC(=O)NC2CCN(Cc3ccccc3)CC2)c2ccccc21	-4	5.9*	0	1	2	1
O=C(COc1ccc(Cl)cc1Cl)N/N=C\c1ccc([N+](=O)[O-])s1	10	5.7*	0	7	-1	-12
CCOC(=O)CCNC(=O)N1CCCC(N(C)CCc2ccccn2)C1 (stereo not given)	-3	5.4*	0	-2	1	-2
OCC1(Cc2ccccc2)CCN(Cc2cccc3nonc23)CC1	2	2	0	0	x	x
N#Cc1ccc(C(=O)C(=O)c2ccccc2)cc1C#N	-7	-1	1	0	x	x
CCOC(=O)CC1(C)OCC(CN2CCCCC2)O1 (stereo not given)	2	0	0	-10	x	x
CC(C)C(c1nnnn1Cc1ccccc1)N1CCN(C2CCCC2)CC1 (stereo not given)	4	9.0*	0	3	-1	-3
CCOc1cc2c3c(c1)C1(OCCO1)C(=O)N3C(C)(C)CC2C (stereo not given)	-7	5.9*	0	-4	-1	-2
N#Cc1ccc(COC(=O)CNC(=O)c2ccc(-c3ccccc3)cc2)cc1	1	0	0	-5	x	x
O=C(Cc1cn(-c2ccc(Nc3ccccc3)nn2)c2ccccc12)NCc1nc2ccccc2[nH]1	-10	5.3*	0	-1	0	-6
CCOc1ccc(/C(O)=C2/C(=O)C(=O)N(CCN(CC)CC)C2c2ccc(OC)c(OC)c2)cc1C (stereo not given)	-10	6.6*	0	0	0	-5
CN(C)CC(C)(C)C1OCC2(CO1)COC(C(C)(C)CN(C)C)OC2 (stereo not given)	13	6.9*	0	13	0	-2
CC1(C)CC(=O)C(C=Nc2ccc3c(c2)CCC3)=C(O)C1	-41	-1	0	7	x	x
SMILES	TEAD-YAP inh	GPR151 ag	FBW7 act	MITF inh	GPR151 conf act	GPR119 ag
COCCn1c(SCC(=O)NCc2ccco2)nc2c(c1=O)SC(C)C2 (stereo not given)	6	0	0	14	x	x
COc1ccc(Cn2c(=O)[nH]c3c(C(N)=O)nc(-c4ccc(C)c(C)c4)nc32)cc1	-11	5.0*	1	1	1	8
COc1ccc(-c2noc(N(C)CC(=O)N3CCN(c4ccccc4OC)CC3)n2)cc1	-6	6.5*	0	2	0	-21
COC(=O)CSc1nnc(CNC(=O)c2cccc(F)c2)n1C	-27	5.2*	1	-3	0	4
O=C(CCCn1c(=O)c2cccn2c2ccccc21)NC1CCN(Cc2ccccc2)CC1	-4	0	0	-6	x	x
CC(C)(C)c1csc(NC(=O)c2cccc(F)c2)n1	-45	3	0	-11	x	x
O=C(CSc1nc2ccccc2[nH]1)Nc1cccc(Cl)c1	-7	5.1*	0	4	0	-2
CCSc1n[nH]c(=O)[nH]c1=S	1	-1	0	-1	x	x
CC1(C)NC(=O)N(CCOc2ccc(OCc3ccccc3)cc2)C1=O	-1	7.2*	0	6	0	-17
Cc1ccc(/C=N/NC(=O)COc2ccc(Cl)cc2[N+](=O)[O-])s1	6	2	0	16	x	x
Cc1noc(C)c1S(=O)(=O)Nc1ccc(F)cc1	-14	2	0	-3	x	x
OC1CCN(Cc2cccc(Oc3ccccc3)c2)CC1	-8	0	0	-1	x	x
CCSc1nc(-c2ccco2)nc2c1c(=O)n(C)c(=O)n2C	9	6.3*	0	16	1	6
O=C(CCCn1c(=O)c2cccn2c2cccnc21)NC1CCN(Cc2ccccc2)CC1	-13	5.8*	0	-8	-1	-4
Cc1ccc(NC(=O)CCc2nnc3ccc(N4CCC(C(N)=O)CC4)nn23)cc1	-3	0	0	5	x	x
CC(C)CCC1=NN(C(=O)C(=O)NCCc2ccccc2)C(O)(C(F)(F)F)C1 (stereo not given)	-8	1	0	10	x	x
Cc1cccn2c(=O)c3cc(C(=O)N4CCc5ccccc54)sc3nc12	4	5.0*	0	10	0	6
Cc1ccc(C(=O)N/C(=C/c2cccc([N+](=O)[O-])c2)C(=O)Nc2ccc(Cl)cc2)cc1	5	-1	0	0	x	x
COc1ccc(-c2noc(N(C)CC(=O)N3CCN(c4cccc(Cl)c4)CC3)n2)cc1	-4	-1	0	0	x	x
